Records with an inconclusive call do not appear. Values without a mark were called inactive. Calls follow the shape of the full dose curve.
Potency is read from the fitted curve at half-maximal effect.

The nature of this test: Cell Viability - HepG2 (AID 433).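 Also: potency for ATP loss meaning cytotoxicity.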 As to conditions: qHTS. From the text:
NIH Chemical Genomics Center [NCGC]
NIH Molecular Libraries Screening Centers Network [MLSCN]
National Institutes of Environmental Health Sciences [NIEHS]
National Toxicology Program [NTP]
We have developed a 1536-well cell-based assay for quantitative high throughput screening (qHTS) against a number of cell lines to determine in vitro cytotoxicity of small molecules. This particular assay uses the HepG2 cell line which is derived from hepatocellular carcinoma.
NCGC Assay Protocol Summary:
The CellTiter-Glo luminescent cell viability assay (Promega) is a homogeneous method to measure the number of viable cells in culture. The end point readout of this assay is based on quantitation of intracellular ATP, an indicator of metabolic activity, using the luciferase reaction. Luciferase catalyzes the oxidation of beetle Luciferin to oxyluciferin and light in the presence of ATP. The luminescent signal is proportional to amount of ATP present.
Using the CellTiter-Glo luminescent cell viability assay, the amount of cellular ATP was measured in the HepG2 cell line with complete culture medium following compound treatment for 40 hours. The assay was performed in opaque white Kalypsys 1536-well plates. In the screen, tamoxifen and doxorubicin were used as positive controls. Library compounds were measured for their ability to cause acute toxicity in the cell line, as reflected by a decrease in intracellular ATP levels, in a concentration-dependent manner. Data were normalized to the controls for basal activity (DMSO only) and 100% inhibition (100 uM tamoxifen). AC50 values were determined from concentration-response data modeled with the standard Hill equation.
qHTS protocol fo CellTiter Glo HepG2 cellular assay
[Step] [Parameter] [Value] [Description]
1. Reagent; 5 uL; 1500 HepG2 cells/well
2. Time; 5 hr; 37 °C incubation
4. Controls; 23 nL; Tamoxifen 0.34 uM to 100 uM & Doxorubicin 0.02 nM to 100 uM
5. Time; 40 hr; 37 °C incubation
6. Reagent; 5 uL; CellTiter Glo reagent
7. Time; 20 min; Room Temperature
8. Detection; Luminescence; Viewlux plate reader
Keywords: cell viability, cytotoxicity, HepG2 cell line, luminescence, NTPHTS, NTPHTS_NCGC, NIEHS, EPA, DSSTox, MLSMR, MLSCN, NIH Roadmap, qHTS, NCGC
Turning to `Clc1ccc(C(c2ccc(Cl)cc2)C(Cl)(Cl)Cl)cc1`, the Potency was more than 92 µM.
For the compound `C[C@]1(O)CC[C@H]2[C@@H]3CCC4=CC(=O)CC[C@]4(C)[C@@]3(F)[C@@H](O)C[C@@]21C`, the Potency is more than 92 µM.
In the case of `CCOC(=O)CC(SP(=S)(OC)OC)C(=O)OCC` (centres undefined) it was more than 92 µM; in that of `Oc1ccc(Cl)cc1`, more than 92 µM; in that of `NCCc1ccc(O)cc1`, more than 92 µM.
Take `O=P1(N(CCCl)CCCl)NCCCO1` (centres undefined): the Potency is more than 92 µM.
For `CCCC(C)(COC(N)=O)COC(N)=O`, the Potency is more than 92 µM.
In the case of `CCC(C)(C)c1ccc(O)cc1` it was more than 92 µM; in that of `O=C(O)CCCc1ccc(N(CCCl)CCCl)cc1`, more than 92 µM; in that of `C[C@]12CCC(=O)C=C1CC[C@@H]1[C@@H]2CC[C@@]2(C)[C@H]1CC[C@]2(C)O`, more than 92 µM.
Take `Nc1ccccc1C(=O)O`: the Potency was more than 92 µM.
On to `COc1cc(OC)c(OC)cc1C=O`, for which the Potency is more than 92 µM.
Consider `COC(=O)C(c1ccccc1)C1CCCCN1` (centres undefined), for which the Potency is more than 92 µM.
In the case of `CC(C)NC(C)C` it was more than 92 µM; in that of `Nc1ccccc1`, more than 92 µM.
Consider `COP(=S)(OC)Oc1ccc(SC)c(C)c1`, for which the Potency was more than 92 µM.
Regarding `C[C@]12CCC(=O)C=C1CC[C@@H]1[C@@H]2CC[C@]2(C)C(=O)CC[C@@H]12`, the Potency was more than 92 µM.
With `CC(C)c1cccc(C(C)C)c1O`, the Potency was more than 92 µM.
`CN1C[C@H](C(=O)N[C@]2(C)O[C@@]3(O)[C@@H]4CCCN4C(=O)[C@H](Cc4ccccc4)N3C2=O)C=C2c3cccc4[nH]cc(c34)C[C@H]21`: the Potency is more than 92 µM.

The record behind these values is PubChem BioAssay (NCATS).
